{"source": "the supplement of paper PMC12819154", "about": "“High-throughput peptide-centric local stability assay extends protein–ligand identification to membrane proteins, tissues and bacteria” (Nature Structural & Molecular Biology, 2025);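 note: lysate desalted by size exclusion to strip endogenous ATP, peptide intensities built from DIA-NN precursor signals, and peptides missing any value discarded before comparison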", "data": [{"compound": "Nc1ncnc2c1ncn2[C@@H]1O[C@H](COP(=O)(O)OP(=O)(O)OP(=O)(O)O)[C@@H](O)[C@H]1O [adenosine 5'-triphosphate]", "experiment": "log2 fold change of tryptic peptide abundance, ligand vs vehicle (limited proteolysis) (log2 ratio); higher = more trypsin-susceptible (destabilized)", "details": "ligand concentration: 5 mM; sample: E. coli desalted lysate; replicate design: treated before aliquoting", "experimental": "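HT-PELSA: desalted E. coli K-12 BW25113 lysate (with 12 mM MgCl2) incubated with 5 mM ATP (pH 7) or water for 30 min at 25 C, then a 4 min trypsin pulse at 22 C. Peptides were quantified by DIA-MS (4 replicates). Value is the peptide log2 fold change (treated/control); negative = stabilized. Scale: negative = ligand-stabilized region.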", "values": [{"target": "UniProt Q46855 (peptide sequence: VGYESASQFSR, peptide start residue: 285)", "sequence (Q46855 whole entry)": "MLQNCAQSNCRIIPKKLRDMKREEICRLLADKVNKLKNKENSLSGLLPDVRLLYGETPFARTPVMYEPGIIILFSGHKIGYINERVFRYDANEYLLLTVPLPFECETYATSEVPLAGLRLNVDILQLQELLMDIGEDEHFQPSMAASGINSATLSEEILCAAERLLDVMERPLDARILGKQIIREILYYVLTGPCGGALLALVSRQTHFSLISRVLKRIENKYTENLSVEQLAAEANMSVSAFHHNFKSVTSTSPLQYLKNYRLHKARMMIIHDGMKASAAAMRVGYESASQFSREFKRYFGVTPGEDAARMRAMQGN", "log2 fold change": 0.235}, {"target": "UniProt P46889 (peptide sequence: FRDNPSPLTVVLGK, peptide start residue: 957)", "sequence (P46889 whole entry)": "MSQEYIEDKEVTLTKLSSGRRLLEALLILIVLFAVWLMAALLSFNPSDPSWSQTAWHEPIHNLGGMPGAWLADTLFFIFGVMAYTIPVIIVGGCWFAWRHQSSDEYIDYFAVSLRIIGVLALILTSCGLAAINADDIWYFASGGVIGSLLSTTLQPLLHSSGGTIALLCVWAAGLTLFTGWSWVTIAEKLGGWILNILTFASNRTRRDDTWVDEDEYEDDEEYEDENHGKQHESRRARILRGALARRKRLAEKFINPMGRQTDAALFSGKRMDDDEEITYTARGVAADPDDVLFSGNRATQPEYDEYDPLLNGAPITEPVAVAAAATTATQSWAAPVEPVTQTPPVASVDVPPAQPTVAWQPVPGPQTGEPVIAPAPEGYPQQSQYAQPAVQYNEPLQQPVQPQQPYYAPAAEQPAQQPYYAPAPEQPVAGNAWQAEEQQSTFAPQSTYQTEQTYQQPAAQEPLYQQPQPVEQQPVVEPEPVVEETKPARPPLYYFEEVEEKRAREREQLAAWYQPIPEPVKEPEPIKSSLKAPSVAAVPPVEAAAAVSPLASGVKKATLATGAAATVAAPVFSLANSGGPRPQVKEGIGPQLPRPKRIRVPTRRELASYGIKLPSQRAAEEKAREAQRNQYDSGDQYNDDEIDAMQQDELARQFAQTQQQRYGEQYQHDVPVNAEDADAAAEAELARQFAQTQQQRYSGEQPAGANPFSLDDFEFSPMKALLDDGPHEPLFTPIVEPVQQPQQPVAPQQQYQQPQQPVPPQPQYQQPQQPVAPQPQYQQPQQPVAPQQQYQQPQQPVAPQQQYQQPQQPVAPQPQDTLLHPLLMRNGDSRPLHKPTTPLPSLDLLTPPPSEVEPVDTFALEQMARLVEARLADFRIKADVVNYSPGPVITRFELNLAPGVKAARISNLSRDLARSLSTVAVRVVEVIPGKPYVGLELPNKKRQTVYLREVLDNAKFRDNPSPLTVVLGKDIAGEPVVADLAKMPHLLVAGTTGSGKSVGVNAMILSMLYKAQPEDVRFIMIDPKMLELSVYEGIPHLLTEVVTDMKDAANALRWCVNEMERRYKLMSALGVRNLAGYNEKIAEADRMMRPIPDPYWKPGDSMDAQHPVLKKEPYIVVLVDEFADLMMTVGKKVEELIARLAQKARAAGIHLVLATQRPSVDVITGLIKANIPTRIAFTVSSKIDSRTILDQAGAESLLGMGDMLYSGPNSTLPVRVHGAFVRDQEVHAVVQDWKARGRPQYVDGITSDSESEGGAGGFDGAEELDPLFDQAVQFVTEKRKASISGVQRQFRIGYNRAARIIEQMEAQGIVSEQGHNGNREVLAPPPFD", "log2 fold change": -1.51}, {"target": "UniProt Q46800 (peptide sequence: LAFGVAAPTPIR, peptide start residue: 215)", "log2 fold change": 0.403}, {"target": "UniProt P76273 (peptide sequence: CGISNVALTHFDGR, peptide start residue: 165)", "sequence (P76273 whole entry)": "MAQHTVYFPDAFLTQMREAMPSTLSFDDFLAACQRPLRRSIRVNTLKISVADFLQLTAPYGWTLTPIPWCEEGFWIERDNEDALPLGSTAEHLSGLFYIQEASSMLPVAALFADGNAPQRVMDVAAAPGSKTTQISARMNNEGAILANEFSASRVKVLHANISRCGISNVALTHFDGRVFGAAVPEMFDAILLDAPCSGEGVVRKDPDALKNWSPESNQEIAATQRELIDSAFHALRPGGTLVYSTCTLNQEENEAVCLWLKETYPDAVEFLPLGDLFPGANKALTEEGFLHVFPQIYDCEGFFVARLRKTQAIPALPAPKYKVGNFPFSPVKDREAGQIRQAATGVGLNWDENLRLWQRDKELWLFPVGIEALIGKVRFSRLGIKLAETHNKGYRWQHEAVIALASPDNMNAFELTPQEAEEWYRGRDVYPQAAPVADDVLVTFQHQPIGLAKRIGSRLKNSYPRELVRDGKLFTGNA", "log2 fold change": 0.512}, {"target": "UniProt P07604 (peptide sequence: YAWPGNVR, peptide start residue: 410)", "log2 fold change": -1.06}, {"target": "UniProt P25894 (peptide sequence: QRGISPAGLATSFEK, peptide start residue: 202)", "log2 fold change": 0.934}, {"target": "UniProt P77300 (peptide sequence: STLHSLLK, peptide start residue: 38)", "sequence (P77300 whole entry)": "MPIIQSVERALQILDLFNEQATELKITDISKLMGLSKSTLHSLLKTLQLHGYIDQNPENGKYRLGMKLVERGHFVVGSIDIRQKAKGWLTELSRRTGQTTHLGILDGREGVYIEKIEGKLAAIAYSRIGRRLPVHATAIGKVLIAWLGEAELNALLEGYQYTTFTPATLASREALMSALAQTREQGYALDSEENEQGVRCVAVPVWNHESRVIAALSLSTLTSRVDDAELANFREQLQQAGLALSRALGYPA", "log2 fold change": -0.881}, {"target": "UniProt P0ACL0 (peptide sequence: IILAGGELR, peptide start residue: 137)", "log2 fold change": -0.596}, {"target": "UniProt P23847 (peptide sequence: MAEMIQADWAK, peptide start residue: 392)", "log2 fold change": -0.859}, {"target": "UniProt P23865 (peptide sequence: VRLEILPAGK, peptide start residue: 315)", "log2 fold change": 1.04}, {"target": "UniProt P25524 (peptide sequence: EYGVESLHK, peptide start residue: 192)", "sequence (P25524 whole entry)": "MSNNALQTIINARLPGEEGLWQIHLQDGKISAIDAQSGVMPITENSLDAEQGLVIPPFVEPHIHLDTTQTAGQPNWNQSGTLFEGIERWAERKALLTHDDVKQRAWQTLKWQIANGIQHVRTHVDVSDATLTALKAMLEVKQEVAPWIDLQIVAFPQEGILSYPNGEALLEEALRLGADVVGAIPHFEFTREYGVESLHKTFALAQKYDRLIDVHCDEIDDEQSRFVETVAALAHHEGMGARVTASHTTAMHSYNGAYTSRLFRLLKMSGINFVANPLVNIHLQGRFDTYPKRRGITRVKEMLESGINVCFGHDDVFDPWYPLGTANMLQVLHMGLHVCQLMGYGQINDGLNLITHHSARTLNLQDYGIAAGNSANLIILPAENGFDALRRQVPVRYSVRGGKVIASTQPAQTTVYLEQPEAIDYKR", "log2 fold change": -0.706}, {"target": "UniProt P29018 (peptide sequence: HLSWVGQNPQLPAATLR, peptide start residue: 424)", "log2 fold change": -0.418}, {"target": "UniProt P0A9B6 (peptide sequence: SLQSLPWR, peptide start residue: 82)", "sequence (P0A9B6 whole entry)": "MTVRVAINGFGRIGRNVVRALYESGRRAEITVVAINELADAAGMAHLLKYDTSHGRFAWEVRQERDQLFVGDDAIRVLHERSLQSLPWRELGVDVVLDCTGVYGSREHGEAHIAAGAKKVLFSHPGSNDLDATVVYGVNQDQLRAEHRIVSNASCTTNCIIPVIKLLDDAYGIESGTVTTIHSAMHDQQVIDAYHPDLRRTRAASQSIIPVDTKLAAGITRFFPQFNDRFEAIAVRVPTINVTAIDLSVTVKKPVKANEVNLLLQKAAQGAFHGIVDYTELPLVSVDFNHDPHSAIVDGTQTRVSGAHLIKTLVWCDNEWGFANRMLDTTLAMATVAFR", "log2 fold change": -0.912}, {"target": "UniProt P75874 (peptide sequence: YLLDQGYHVIPVSPK, peptide start residue: 35)", "sequence (P75874 whole entry)": "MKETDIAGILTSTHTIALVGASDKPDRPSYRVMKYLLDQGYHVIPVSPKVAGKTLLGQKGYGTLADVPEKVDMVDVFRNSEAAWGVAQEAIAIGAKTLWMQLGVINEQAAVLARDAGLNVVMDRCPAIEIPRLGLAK", "log2 fold change": 0.437}, {"target": "UniProt P37342 (peptide sequence: SESLDDFFTR, peptide start residue: 261)", "log2 fold change": 0.46}, {"target": "UniProt P00959 (peptide sequence: HTIMVANLAPRK, peptide start residue: 630)", "log2 fold change": -0.728}, {"target": "UniProt P30958 (peptide sequence: FANWPVR, peptide start residue: 673)", "log2 fold change": -0.413}, {"target": "UniProt P27296 (peptide sequence: SIPHIIVTSATLR, peptide start residue: 451)", "sequence (P27296 whole entry)": "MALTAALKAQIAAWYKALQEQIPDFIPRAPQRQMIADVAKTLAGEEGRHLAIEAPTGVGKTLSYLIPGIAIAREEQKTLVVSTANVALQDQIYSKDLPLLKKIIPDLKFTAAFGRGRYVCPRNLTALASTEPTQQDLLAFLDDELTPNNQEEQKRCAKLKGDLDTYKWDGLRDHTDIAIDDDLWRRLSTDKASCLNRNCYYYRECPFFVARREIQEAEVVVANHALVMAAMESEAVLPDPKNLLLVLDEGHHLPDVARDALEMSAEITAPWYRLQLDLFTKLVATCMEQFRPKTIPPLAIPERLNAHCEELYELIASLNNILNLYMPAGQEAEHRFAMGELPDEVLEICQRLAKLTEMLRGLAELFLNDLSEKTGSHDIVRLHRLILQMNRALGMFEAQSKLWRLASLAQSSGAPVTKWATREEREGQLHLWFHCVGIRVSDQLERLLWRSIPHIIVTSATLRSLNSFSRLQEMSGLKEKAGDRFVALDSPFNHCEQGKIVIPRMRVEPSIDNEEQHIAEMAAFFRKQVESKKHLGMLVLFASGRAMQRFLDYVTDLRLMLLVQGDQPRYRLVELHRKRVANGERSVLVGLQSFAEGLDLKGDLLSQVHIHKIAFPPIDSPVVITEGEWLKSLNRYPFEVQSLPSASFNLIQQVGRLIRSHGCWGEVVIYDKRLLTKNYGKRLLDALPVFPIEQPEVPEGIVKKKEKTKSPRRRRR", "log2 fold change": -2.01}, {"target": "UniProt P37769 (peptide sequence: LMANEWAK, peptide start residue: 171)", "log2 fold change": -0.444}, {"target": "UniProt P76403 (peptide sequence: SFYYCARTAQVYRK, peptide start residue: 294)", "log2 fold change": -0.632}, {"target": "UniProt P25535 (peptide sequence: LADTLPGVKPQLIR, peptide start residue: 374)", "log2 fold change": 0.527}, {"target": "UniProt P00946 (peptide sequence: FEAKPANQLLTQPVK, peptide start residue: 293)", "sequence (P00946 whole entry)": "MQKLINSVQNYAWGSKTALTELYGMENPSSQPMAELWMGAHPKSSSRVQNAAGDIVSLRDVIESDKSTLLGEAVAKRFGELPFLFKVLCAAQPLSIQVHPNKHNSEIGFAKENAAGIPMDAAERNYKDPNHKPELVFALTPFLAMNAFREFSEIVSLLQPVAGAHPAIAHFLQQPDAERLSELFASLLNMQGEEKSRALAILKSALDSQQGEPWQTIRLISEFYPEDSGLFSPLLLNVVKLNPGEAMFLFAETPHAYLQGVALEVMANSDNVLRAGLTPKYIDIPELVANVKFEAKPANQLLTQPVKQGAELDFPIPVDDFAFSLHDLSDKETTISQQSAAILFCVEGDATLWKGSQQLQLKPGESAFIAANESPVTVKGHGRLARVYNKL", "log2 fold change": -0.633}, {"target": "UniProt P76545 (peptide sequence: YLDFAEDREHAESVATK, peptide start residue: 7)", "sequence (P76545 whole entry)": "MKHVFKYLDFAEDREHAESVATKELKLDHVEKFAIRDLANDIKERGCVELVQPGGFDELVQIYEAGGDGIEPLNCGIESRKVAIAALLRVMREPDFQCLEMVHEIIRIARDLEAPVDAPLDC", "log2 fold change": -2.38}, {"target": "UniProt P0AAB8 (peptide sequence: EQCDLLVCGHHHSFINR, peptide start residue: 102)", "sequence (P0AAB8 whole entry)": "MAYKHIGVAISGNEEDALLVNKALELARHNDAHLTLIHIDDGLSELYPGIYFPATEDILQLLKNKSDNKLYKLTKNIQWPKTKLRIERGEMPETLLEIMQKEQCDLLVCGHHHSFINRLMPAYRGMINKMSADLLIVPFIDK", "log2 fold change": -0.697}, {"target": "UniProt P0AD19 (peptide sequence: GLAMGTASHALGTAR, peptide start residue: 178)", "log2 fold change": -0.978}, {"target": "UniProt P42603 (peptide sequence: TPSAVDER, peptide start residue: 175)", "log2 fold change": -0.551}, {"target": "UniProt P10371 (peptide sequence: DYGNDPLPR, peptide start residue: 26)", "sequence (P10371 whole entry)": "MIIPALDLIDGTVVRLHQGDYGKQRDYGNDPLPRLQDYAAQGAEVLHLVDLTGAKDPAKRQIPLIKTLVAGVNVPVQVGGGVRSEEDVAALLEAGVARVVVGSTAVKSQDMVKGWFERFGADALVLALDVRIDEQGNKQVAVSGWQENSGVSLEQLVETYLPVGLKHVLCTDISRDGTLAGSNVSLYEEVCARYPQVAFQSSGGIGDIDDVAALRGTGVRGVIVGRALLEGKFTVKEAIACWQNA", "log2 fold change": -0.955}, {"target": "UniProt P37747 (peptide sequence: DKDSLASK, peptide start residue: 216)", "log2 fold change": -0.827}, {"target": "UniProt P46859 (peptide sequence: GDFDVIESR, peptide start residue: 112)", "log2 fold change": -0.658}, {"target": "UniProt P75958 (peptide sequence: GVADALK, peptide start residue: 153)", "log2 fold change": -0.59}, {"target": "UniProt P06710 (peptide sequence: HQLEHILNEEHIAHEPR, peptide start residue: 185)", "log2 fold change": -1.86}]}]}
